Among the data in PubChem BioAssay are z-score and composite z-score values, retold here.

Tested on in one test: not listed separately
As to the kind of experiment: RPMI8226 myeloma cell viability, profiling panel, resazurin fluorescence, basal, 24 h, PK04 Diversity Set (AID 1180).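 Note: RPMI8826 multiple myeloma cell line at 5000 cells per well; test concentration not given here.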 The note with it: higher = more signal.
With `COCCOC(=O)N1C(=O)[C@@]2(c3cc(C#Cc4ccc(OC)cc4)ccc31)[C@H](c1ccc(OCCO)cc1)N1[C@H](c3ccccc3)[C@H](c3ccccc3)OC(=O)[C@H]1[C@@H]2C(=O)N1CCN(c2ncccn2)CC1`, the z-score was 0.55. The same measure, in the same setting: under `CCC[C@@H]1C[C@@]1(CCC)[C@@H](NC(=O)c1ccccc1)c1cccc(Cl)c1` stands 1.09; under `[N-]=[N+]=Nc1ccccc1[C@H]1OC(c2ccc(OCCCO)cc2)=N[C@@]1(CCS(=O)(=O)c1ccccc1)C(=O)NCC(O)CO` (stereo partly specified), -0.389.

As for `O=C1N[C@@H](Cc2ccccc2)C(=O)N2[C@@H]1C[C@@H](C(=O)O)[C@H]2c1cccc(OCCO)c1`, the z-score was -0.277. The same measure, in the same setting: under `COc1ccc([Si](C)(C)[C@@H]2[C@@H](CC(=O)N3CCC[C@H]3CO)O[C@]3(C(=O)N(c4ccccc4)c4ccccc43)[C@H]2C)cc1` stands 0.729; under `CC(C)N1C(=O)C[C@@](C(=O)NCC(F)(F)F)(c2ccc([N+](=O)[O-])cc2)[C@H]1c1ccc(CO)cc1`, 0.939. Regarding `CN1C(=O)C2C=CC(C(O)C#Cc3ccccc3)N(N3CCCCC3)C2C1=O` (stereo unspecified), the z-score was -0.0142. Still for that read-out and setting: under `C=C(C)[C@@H]1CC=C(C(O)C2C=CC3C(=O)N(C)C(=O)C3N2Nc2ccccc2)CC1` (stereo partly specified) stands -0.581; under `C=CCOC(=O)[C@@H]1[C@H]2C(=O)O[C@H](c3ccccc3)[C@H](c3ccccc3)N2[C@H](c2ccc(OCCOC(=O)[C@@H]3C[C@@H]4C(=O)NCC(=O)N4[C@@H]3c3ccc(O)cc3)cc2)[C@@]12C(=O)Nc1ccc(I)cc12`, 1.3. The same measure, in the same setting: under `COC(=O)[C@@]1(Cc2ccc(OC)cc2)[C@H]2c3cc(C(=O)N(C)C)n(CCc4ccccn4)c3C[C@H]2CN1C(=O)c1ccccc1` stands -1.93.

The target in a further test is E3 ubiquitin-protein ligase XIAP (Homo sapiens) (UniProt P98170). In words: XIAP binders, primary screen, biophysical, small-molecule microarray, fluorescence 635 nm (AID 1181).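 Note: score merges 667 nm emission and signal to noise over triplicate slides.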 The note with it: small-molecule microarray binding, higher = more signal.
E3 ubiquitin-protein ligase XIAP (Homo sapiens), sequence (P98170 whole entry, looked up): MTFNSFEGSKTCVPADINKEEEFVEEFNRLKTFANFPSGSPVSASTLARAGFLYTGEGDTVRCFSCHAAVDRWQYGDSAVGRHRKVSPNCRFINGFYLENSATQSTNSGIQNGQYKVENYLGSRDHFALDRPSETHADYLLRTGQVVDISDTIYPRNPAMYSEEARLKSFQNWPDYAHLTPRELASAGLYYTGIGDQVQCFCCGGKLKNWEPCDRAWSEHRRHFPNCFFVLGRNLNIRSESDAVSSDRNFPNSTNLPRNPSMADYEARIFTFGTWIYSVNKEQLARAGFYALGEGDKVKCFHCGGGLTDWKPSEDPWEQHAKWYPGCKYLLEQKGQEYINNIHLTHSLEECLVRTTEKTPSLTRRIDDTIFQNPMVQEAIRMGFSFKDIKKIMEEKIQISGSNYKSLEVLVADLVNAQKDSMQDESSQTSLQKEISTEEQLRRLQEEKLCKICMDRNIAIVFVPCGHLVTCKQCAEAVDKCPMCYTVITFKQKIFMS
As to `O=C1C2C=CC(C(O)Cc3ccccc3)N(n3cnnc3)C2C(=O)N1Cc1ccccc1` (stereo unspecified), the composite z-score stood at 0.0328. Same read-out and setting: under `Cc1ccc(S[C@]2(C(=O)NCCCN(C)C)CC(=O)N(Cc3ccccc3C(F)(F)F)[C@@H]2c2ccc(CO)cc2)cc1` stands -0.267; under `COc1cc(C(O)C2C=CC3C(=O)NC(=O)C3N2Nc2ccccn2)cc(OC)c1OC` (stereo unspecified), -0.031; under `C=CCNC(=O)[C@H]1[C@@H]2C(=O)O[C@@H](c3ccccc3)[C@@H](c3ccccc3)N2[C@@H](c2ccccc2OCCO)[C@]12C(=O)Nc1ccc(C#CCC(C(=O)OC)C(=O)OC)cc12`, -0.159. Same read-out and setting: under `COCCOC(=O)N1C(=O)[C@@]2(c3cc(C#CCNC(N)=O)ccc31)[C@H](C(=O)N1CCN(c3ncccn3)CC1)[C@H]1C(=O)O[C@H](c3ccccc3)[C@H](c3ccccc3)N1[C@@H]2c1ccc(OCCO)cc1` stands 0.0627; under `CCOC(=O)C[C@H]1[C@H](OC(=O)c2ccc(C(=O)c3ccccc3)cc2)[C@@H](NC(=O)c2ccc3ccccc3c2)c2cc(OCCCO)ccc2N1C(=O)Cc1ccc(OC)cc1`, -0.12; under `C[C@H]1NC(=O)[C@@]23C(=O)N[C@@H](Cc4ccccc4)C2[C@H](C)[C@@]2(C)O[C@H]2C3/C=C/C/C=C\CNC(=O)[C@@H]2CCCN2C1=O` (stereo partly specified), 0.0049. The same measure, in the same setting: under `C=C(CCCC)/C(=C/C[C@@H](OC(=O)c1ccncc1)c1ccc(OCCO)cc1)c1cc(C(=O)OC)ccc1OC` stands -0.141; under `CN1C(=O)C2C=CC(C(O)c3ccc([N+](=O)[O-])cc3)N(N3CCCCC3)C2C1=O` (stereo unspecified), 0.384; under `CC(C)C(=C=CC[C@H](O)c1ccc(OCCO)cc1)CCO`, 0.223. The compound `C[C@H]1C2[C@H](Cc3ccccc3)NC(=O)[C@]23C(=O)N[C@H](Cc2ccccc2)C(=O)N2CCC[C@H]2C(=O)NC/C=C\C/C=C/C3[C@@H]2O[C@]12C` (stereo partly specified) yielded a composite z-score of 0.091. The same measure, in the same setting: for `CN(C)CCCCCCNC(=O)[C@H]1C[C@H]2C(=O)N[C@@H](CCCCN)C(=O)N2[C@H]1c1cccc(OCCO)c1` the value was 2.02; for `C=CCC(OC(C)=O)[C@@H]1[C@@H](N(Cc2cc3ccccc3o2)C(=O)c2cccc3ccccc23)c2cc(OCCCO)ccc2N1C(=O)c1ccc(-c2ccccc2)cc1` (stereo partly specified), -0.256. Still for that read-out and setting: for `COC(=O)[C@@]1(Cc2ccc(OC)cc2)[C@H]2c3cc(C(=O)N4CCCC4)n(Cc4ccc(O)c(OC)c4)c3C[C@H]2CN1C(=O)c1ccccc1` the value was 0.227; for `COC(=O)[C@@]1(Cc2ccc(OC)cc2)[C@H]2c3cc(C(=O)N4CCCC4)n(Cc4ccc(C)c(F)c4F)c3C[C@H]2CN1C(=O)c1ccccc1`, 0.0683; for `C=CCOC(=O)[C@H]1[C@@H]2C(=O)O[C@@H](c3ccccc3)[C@@H](c3ccccc3)N2[C@@H](c2ccc(OCCOC(=O)[C@@H]3C[C@@H]4C(=O)N[C@@H](CCCCNC(C)=O)C(=O)N4[C@@H]3c3ccc(O)cc3)cc2)[C@]12C(=O)Nc1ccccc12`, -0.0018.

Compound `COC(=O)[C@@]1(Cc2ccc(OC)cc2)[C@H]2c3cc(C(=O)N(C)C)n(Cc4ccc(S(C)(=O)=O)cc4)c3C[C@H]2CN1C(=O)c1ccccc1` displayed a composite z-score of -0.0139. On the same count and under the same terms, for `CC(C)=CCN[C@H](CO)c1ccccc1` the value was 0.213; for `COC(=O)[C@@]1(Cc2ccc(F)cc2)[C@H]2c3cc(C(=O)N4CCCC4)n(Cc4ccc(S(C)(=O)=O)cc4)c3C[C@H]2CN1C(=O)c1ccccc1`, 0.261. `COc1ccc(C#Cc2ccc3c(c2)[C@]2(C(=O)N3)[C@H](C(=O)Nc3nc4ccccc4s3)[C@H]3C(=O)O[C@H](c4ccccc4)[C@H](c4ccccc4)N3[C@@H]2c2ccc(O)cc2)cc1` returned a composite z-score of 0.065. The same measure, in the same setting: for `[N-]=[N+]=Nc1ccccc1[C@H]1OC(c2ccc(OCCCO)cc2)=N[C@@]1(CCS(=O)(=O)c1ccccc1)C(N)=O` the value was 0.291; for `CC(C)c1ccc(NN2C(C(O)c3ccc(B(O)O)cc3)C=CC3C(=O)N(c4ccccc4)C(=O)C32)cc1` (stereo unspecified), -0.119.

`COC(=O)[C@@]1(Cc2ccc(F)cc2)[C@H]2c3cc(C(=O)N(C)C)n(Cc4ccccc4)c3C[C@H]2CN1C(=O)c1ccccc1`: the composite z-score is -0.2.

On to `[N-]=[N+]=Nc1ccccc1[C@@H]1OC(c2ccc(OCCCO)cc2)=N[C@]1(Cc1ccccc1)C(=O)N1CCOCC1`, for which the composite z-score is -0.0062. On the same count and under the same terms, for `CN(C)C(=O)[C@]1(Cc2ccccc2N=[N+]=[N-])N=C(c2ccc(OCCCO)cc2)O[C@@H]1c1ccccc1N=[N+]=[N-]` the value was -0.178; for `CC(C)NC(=O)[C@@]1(c2ccc([N+](=O)[O-])cc2)CC(=O)N(C2CCCCC2)[C@@H]1c1ccc(CO)cc1I`, -0.177; for `COCCOC(=O)N1C(=O)[C@@]2(c3cc(C#Cc4ccc(OC)cc4)ccc31)[C@H](c1ccc(OCCO)cc1)N1[C@H](c3ccccc3)[C@H](c3ccccc3)OC(=O)[C@H]1[C@@H]2C(=O)N1CCN(c2ncccn2)CC1`, 0.0623.

In the case of `CCC[C@@H]1C[C@@]1(CCC)[C@@H](NC(=O)c1ccccc1)c1cccc(Cl)c1`, the composite z-score is -0.0326. In turn, `[N-]=[N+]=Nc1ccccc1[C@H]1OC(c2ccc(OCCCO)cc2)=N[C@@]1(CCS(=O)(=O)c1ccccc1)C(=O)NCC(O)CO` (stereo partly specified) showed a composite z-score of 0.0727. Same read-out and setting: for `O=C1N[C@@H](Cc2ccccc2)C(=O)N2[C@@H]1C[C@@H](C(=O)O)[C@H]2c1cccc(OCCO)c1` the value was -0.102; for `COc1ccc([Si](C)(C)[C@@H]2[C@@H](CC(=O)N3CCC[C@H]3CO)O[C@]3(C(=O)N(c4ccccc4)c4ccccc43)[C@H]2C)cc1`, 0.217. On the same count and under the same terms, under `CC(C)N1C(=O)C[C@@](C(=O)NCC(F)(F)F)(c2ccc([N+](=O)[O-])cc2)[C@H]1c1ccc(CO)cc1` stands -0.0448. Same read-out and setting: for `CN1C(=O)C2C=CC(C(O)C#Cc3ccccc3)N(N3CCCCC3)C2C1=O` (stereo unspecified) the value was -0.0474; for `C=C(C)[C@@H]1CC=C(C(O)C2C=CC3C(=O)N(C)C(=O)C3N2Nc2ccccc2)CC1` (stereo partly specified), 0.0688; for `C=CCOC(=O)[C@@H]1[C@H]2C(=O)O[C@H](c3ccccc3)[C@H](c3ccccc3)N2[C@H](c2ccc(OCCOC(=O)[C@@H]3C[C@@H]4C(=O)NCC(=O)N4[C@@H]3c3ccc(O)cc3)cc2)[C@@]12C(=O)Nc1ccc(I)cc12`, 0.164. The compound `COC(=O)[C@@]1(Cc2ccc(OC)cc2)[C@H]2c3cc(C(=O)N(C)C)n(CCc4ccccn4)c3C[C@H]2CN1C(=O)c1ccccc1` came in with a composite z-score of 0.264.
